Inconclusive results are not listed. Calls of active or inactive are those of the source. Unless noted, calls come from the whole dose curve; as a rule, active = well fitted curve in the direction sought with a large enough effect in the repeat runs; inconclusive = weak or mixed curves; inactive = no such curve, though single readings can be large; an effect the other way counts as inactive or inconclusive.
What was measured:
[1] = qHTS assay for small molecule agonists of the p53 signaling pathway (AID 651631; calls by dose curve; note: nearly all actives have a fitted effect of over 15% in size)
How it was run: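 Agonist mode screen using a stably integrated beta-lactamase gene under p53 response elements in HCT-116 cells. Compound exposure lasts 16 h at 37 °C; fluorescence intensity is measured following 2 h FRET substrate loading.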

[2] = qHTS assay for small molecules that induce genotoxicity in human embryonic kidney cells expressing luciferase-tagged ATAD5 (AID 651632); note: nearly all actives have a fitted effect of over 15% in size
How it was run: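 Quantitative HTS in HEK293T expressing luciferase-tagged ATAD5, whose levels rise upon DNA damage. Exposure ran 16 hr at 37C and 5% CO2, with luminescence read 30 min after Amplite addition at room temperature.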

[3] = qHTS assay for small molecule agonists of the p53 signaling pathway - cell viability (AID 651633; calls by dose curve;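 note: p53RE-bla HCT reporter cells with a stable beta-lactamase p53 reporter; series mostly up to about 83 µM; nearly all actives have a fitted effect of over 30% in size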)
How it was run: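 Viability counter-read: CellTiter-Glo luminescence (30 min, room temperature) in the same p53RE-bla plates. These plates had been exposed to compounds for 16 h at 37 C.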

[4] = qHTS assay for small molecules that induce genotoxicity in human embryonic kidney cells expressing luciferase-tagged ATAD5 - cell viability (AID 651634; calls by dose curve; note: nearly all actives have a fitted effect of over 25% in size)
How it was run: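 After 15.5 hr incubation with compound at 37C, 5% CO2, HEK293T ATAD5-luciferase cells received CellTiter-Fluor reagent; fluorescence intensity was quantified following 30 min at 37C.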

[5] = qHTS assay for small molecule disruptors of the mitochondrial membrane potential - cell viability (AID 720634; calls by dose curve;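 note: human HepG2 liver cancer cells; series mostly up to about 83 µM; nearly all actives have a fitted effect of over 20% in size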)
How it was run: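 ATP-based luminescent viability readout (CellTiter-Glo, 30 min, room temperature) in HepG2 cells multiplexed with the m-MPI membrane potential dye; compound exposure lasted 1 hr at 37 C.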

[6] = qHTS assay to test for compound auto fluorescence at 590 nm (red) in HepG2 cells (AID 720674)
How it was run: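 Red autofluorescence (Ex/Em 540/590 nm, Rose Bengal sodium equivalents) was measured in HepG2 cells, 2,000 per well in MEM plus 10% FBS, plated overnight at 37 C. Readings were taken 1 hr after adding 23 nL compound or DMSO, at 37 C and 5% CO2.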

[7] = qHTS assay to test for compound auto fluorescence at 535 nm (green) in HepG2 cells (AID 720675)
[8] = qHTS assay to test for compound auto fluorescence at 590 nm (red) in HEK293 cells (AID 720679)
How it was run: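 Red autofluorescence, HEK293 cells: 2,000 cells/well; attach 4-5 hr 37C; add 23 nL cpd or DMSO; incubate o/n 37C 5% CO2; read Ex540/Em590; Rose Bengal sodium reference.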

[9] = qHTS assay to test for compound auto fluorescence at 535 nm (green) in HEK293 cells (AID 720680)
[10] = qHTS assay to test for compound auto fluorescence at 460 nm (blue) in HEK293 cell free culture (AID 720681)
How it was run: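 Blue fluorescence (Ex 405/Em 460 nm, triamterene-equivalent) was read immediately after pin transfer of compound or DMSO into medium (DMEM, 10% FBS) without cells.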

[11] = qHTS assay to test for compound auto fluorescence at 535 nm (green) in HEK293 cell free culture (AID 720682)
How it was run: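 No cells present: wells hold DMEM supplemented with 10% FBS, into which compound or vehicle is pinned. Green emission is then recorded (485 nm excitation, 535 nm emission) and scaled to fluorescein.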

[12] = qHTS assay to test for compound auto fluorescence at 590 nm (red) in HEK293 cell free culture (AID 720683)
How it was run: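 Red-channel autofluorescence of compounds in culture medium (DMEM, 10% FBS), no cells, measured at 540/590 nm. Rose Bengal sodium is the reference fluorophore for equivalence.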

[13] = qHTS assay to test for compound auto fluorescence at 590 nm (red) in HepG2 cell free culture (AID 720684)
How it was run: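 Cell-free; medium MEM + 10% FBS; compound or DMSO added by pintool; read Ex 540/Em 590 nm; Rose Bengal sodium as red reference fluorophore.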

[14] = qHTS assay to test for compound auto fluorescence at 460 nm (blue) in HepG2 cell free culture (AID 720685)
How it was run: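 Cell-free plates of MEM plus 10% FBS received 23 nL compound or DMSO vehicle; blue-channel (405/460 nm) intensity scored against triamterene as reference fluorophore.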

[15] = qHTS assay to test for compound auto fluorescence at 535 nm (green) in HepG2 cell free culture (AID 720686)
[16] = qHTS assay to test for compound auto fluorescence at 460 nm (blue) in HepG2 cells (AID 720687)
How it was run: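 Blue-channel autofluorescence (Ex/Em 405/460 nm, triamterene-equivalent) was measured after 1 hr compound exposure at 37 C, 5% CO2. Cells were HepG2, plated overnight at 37 C in MEM plus 10% FBS.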

[17] = target: Glucocorticoid receptor (Homo sapiens) (UniProt P04150); assay: qHTS assay to identify small molecule agonists of the glucocorticoid receptor (GR) signaling pathway (AID 720691; active = well fitted activation curve with a large enough effect in the signal ratio in the repeat runs, not every such curve was filed as active; the % refers to the signal ratio)
How it was run: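 Cells: GR-bla HeLa, endogenous GR with stably integrated GRE-beta-lactamase reporter. Treatment 18 h, 37 C, compounds delivered in DMSO. Detection via LiveBLAzer B/G FRET substrate, 2 h RT, fluorescence intensity.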

[18] = target: Glucocorticoid receptor (Homo sapiens) (UniProt P04150); assay: qHTS assay to identify small molecule antagonists of the glucocorticoid receptor (GR) signaling pathway (AID 720692; active = well fitted inhibition curve with a large enough effect in the signal ratio in the repeat runs, not every such curve was filed as active; the % refers to the signal ratio)
How it was run: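 Quantitative HTS in antagonist format: HeLa cells expressing endogenous GR and a stably integrated GRE-bla reporter, stimulated with 5 nM dexamethasone (final) alongside test compounds for 18 h.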

[19] = qHTS assay to test for compound auto fluorescence at 460 nm (blue) in HEK293 cells (AID 720678)
How it was run: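 Intrinsic compound fluorescence is recorded in live HEK293 cultures after overnight incubation at 37C, 5% CO2, using excitation 405 nm and emission 460 nm. Values are referenced to triamterene.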

[20] = qHTS assay for small molecule disruptors of the mitochondrial membrane potential (AID 720635)
How it was run: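 Mitochondrial membrane potential tracked with Mito-MPS dye, red aggregates (ex 540/em 590 nm) against green monomers (ex 490/em 535 nm). Compound treatment 1 hr at 37C, dye 30 min in HepG2.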
% is set by controls: 0 for no effect and ±100 for the full control effect.

Glucocorticoid receptor (Homo sapiens), sequence (P04150 whole entry, looked up): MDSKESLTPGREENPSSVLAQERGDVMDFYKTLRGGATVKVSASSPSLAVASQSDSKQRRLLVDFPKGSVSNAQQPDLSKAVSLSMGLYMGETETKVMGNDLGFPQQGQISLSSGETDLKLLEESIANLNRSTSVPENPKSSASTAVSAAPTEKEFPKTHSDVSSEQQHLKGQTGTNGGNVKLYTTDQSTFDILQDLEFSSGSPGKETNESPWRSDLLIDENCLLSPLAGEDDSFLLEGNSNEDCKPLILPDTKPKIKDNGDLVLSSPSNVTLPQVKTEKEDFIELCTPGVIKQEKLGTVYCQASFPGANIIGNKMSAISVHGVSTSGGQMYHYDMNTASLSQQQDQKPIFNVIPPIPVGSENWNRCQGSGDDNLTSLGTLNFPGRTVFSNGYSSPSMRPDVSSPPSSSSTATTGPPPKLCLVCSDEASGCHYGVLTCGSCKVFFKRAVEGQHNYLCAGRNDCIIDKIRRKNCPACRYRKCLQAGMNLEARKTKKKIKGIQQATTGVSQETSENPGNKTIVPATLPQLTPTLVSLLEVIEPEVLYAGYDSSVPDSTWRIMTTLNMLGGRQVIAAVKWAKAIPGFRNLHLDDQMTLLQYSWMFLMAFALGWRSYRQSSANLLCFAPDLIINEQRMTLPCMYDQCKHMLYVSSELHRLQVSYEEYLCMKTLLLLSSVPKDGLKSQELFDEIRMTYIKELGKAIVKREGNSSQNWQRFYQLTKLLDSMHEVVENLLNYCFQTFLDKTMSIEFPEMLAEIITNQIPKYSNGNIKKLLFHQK

OC[C@H]1O[C@@H](O[C@H]2[C@H](O)[C@@H](O)[C@H](O)O[C@@H]2CO)[C@H](O)[C@@H](O)[C@H]1O
inactive: Potency [1] | Potency [2] | Potency [3] | Potency [4] | Potency [5] | outcome [6] | outcome [7] | outcome [8] | outcome [9] | outcome [10] | outcome [11] | outcome [12] | outcome [13] | outcome [14] | outcome [15] | outcome [16] | Potency [17] | Potency [18]

COC(=O)c1ccc2cc(C(=O)OC)ccc2c1
inactive: Potency [1] | Potency [2] | Potency [3] | Potency [4] | Potency [5] | fluorescence, % of fluorescein control [7] -0.0327% [at 18.6 µM] | fluorescence, % of triamterene [19] -0.0093% [at 18.6 µM] | fluorescence, % of fluorescent control [8] 0.496% [at 18.6 µM] | fluorescence, % of fluorescein [9] -0.0047% [at 18.6 µM] | fluorescence, % of fluorescent control [10] -0.109% [at 18.6 µM] | activity change [11] -0.0115% [at 18.6 µM] | fluorescence, % of fluorescent control [12] 0.0914% [at 18.6 µM] | fluorescence, % of Rose Bengal [13] 0.0402% [at 18.6 µM] | fluorescence, % of fluorescent control [14] -0.114% [at 18.6 µM] | fluorescence, % of fluorescein control [15] -0.0122% [at 18.6 µM] | fluorescence, % of fluorescent control [16] 0.0678% [at 18.6 µM] | Potency [18]

COc1ccccc1OCC(O)COC(N)=O (stereo not given)
inactive: Potency [1] | Potency [2] | Potency [3] | Potency [20] | fluorescence, relative to Rose Bengal [6] -0.267% [at 18.6 µM] | fluorescence, % of fluorescein control [7] 0.0143% [at 18.6 µM] | fluorescence, % of fluorescent control [8] 0.0645% [at 18.6 µM] | fluorescence, % of fluorescein [9] -0.023% [at 18.6 µM] | fluorescence, % of fluorescent control [10] 0.143% [at 18.6 µM] | activity change [11] 0.0183% [at 18.6 µM] | fluorescence, % of fluorescent control [12] -0.113% [at 18.6 µM] | fluorescence, % of Rose Bengal [13] 0.679% [at 18.6 µM] | fluorescence, % of fluorescent control [14] 0.0993% [at 18.6 µM] | fluorescence, % of fluorescein control [15] -0.0199% [at 18.6 µM] | fluorescence, % of fluorescent control [16] 0.0352% [at 18.6 µM] | Potency [17]

CCN(CC)CCNC(=O)COc1ccc(Cl)cc1
inactive: Potency [1] | Potency [2] | Potency [3] | Potency [5] | outcome [6] | outcome [7] | outcome [19] | outcome [9] | outcome [10] | outcome [11] | outcome [12] | outcome [13] | outcome [14] | outcome [15] | outcome [16] | Potency [18]

C=CCc1cc(OC)c(O)c(C(=O)NCCO)c1
inactive: Potency [1] | Potency [2] | Potency [4] | Potency [5] | Potency [20] | outcome [6] | outcome [7] | outcome [19] | outcome [8] | outcome [9] | outcome [10] | outcome [11] | outcome [12] | outcome [13] | outcome [14] | outcome [15] | outcome [16] | Potency [17] | Potency [18]

O=C1CCCc2ccccc21
inactive: Potency [1] | Potency [2] | Potency [3] | Potency [5] | Potency [20] | outcome [7] | outcome [19] | outcome [8] | outcome [9] | outcome [11] | outcome [12] | outcome [13] | outcome [14] | outcome [15] | Potency [17] | Potency [18]

Cc1c(-c2ccccc2)oc2c(C(=O)OCCN3CCCCC3)cccc2c1=O
inactive: Potency [1] | Potency [2] | Potency [3] | Potency [5] | Potency [20] | fluorescence, relative to Rose Bengal [6] 0.822% [at 18.6 µM] | fluorescence, % of fluorescein control [7] 0.273% [at 18.6 µM] | fluorescence, % of fluorescent control [8] 0.0102% [at 18.6 µM] | fluorescence, % of fluorescein [9] -0.0807% [at 18.6 µM] | fluorescence, % of fluorescent control [10] 0.0764% [at 18.6 µM] | activity change [11] -0.0846% [at 18.6 µM] | fluorescence, % of fluorescent control [12] -0.0474% [at 18.6 µM] | fluorescence, % of Rose Bengal [13] -0.137% [at 18.6 µM] | fluorescence, % of fluorescent control [14] -0.115% [at 18.6 µM] | fluorescence, % of fluorescein control [15] 0.0304% [at 18.6 µM] | fluorescence, % of fluorescent control [16] -0.0666% [at 18.6 µM] | Potency [17] | Potency [18]

Source: PubChem BioAssay (Tox21)
